# Source: paper PMC11006913
# Where a chain is given by its changes, count along the chain named.
# What was measured:
# Test in all cases: PBM; 200 nM protein, PBS
# Conditions in all cases: dsDNA, one strand shown
# SIX6 [1] = molecular target: T1, SIX6 (Homo sapiens, UniProt O95475 114-200, L167I)
# T1 sequence: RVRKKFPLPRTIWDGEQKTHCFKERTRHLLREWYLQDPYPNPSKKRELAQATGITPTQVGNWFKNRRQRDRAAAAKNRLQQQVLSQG
# SIX6 [2] = molecular target: T2, SIX6 (Homo sapiens, UniProt O95475 114-200, L143V)
# T2 sequence: T1 sequence with L30V, I54L
# SIX6 [3] = molecular target: T3, SIX6 (Homo sapiens, UniProt O95475 114-200, H141N)
# T3 sequence: T1 sequence with H28N, I54L
# SIX6 [4] = molecular target: T4, SIX6 (Homo sapiens, UniProt O95475 114-200, T165P)
# T4 sequence: T1 sequence with T52P, I54L
# SIX6 [5] = molecular target: T5, SIX6 (Homo sapiens, UniProt O95475 114-200, L167M)
# T5 sequence: T1 sequence with I54M
# SIX6 [6] = molecular target: T6, SIX6 (Homo sapiens, UniProt O95475 114-200, L143M)
# T6 sequence: T1 sequence with L30M, I54L
# SIX6 [7] = molecular target: T7, SIX6 (Homo sapiens, UniProt O95475 114-200, L143I)
# T7 sequence: T1 sequence with L30I, I54L
# SIX6 [8] = molecular target: T8, SIX6 (Homo sapiens, UniProt O95475 114-200, T165G)
# T8 sequence: T1 sequence with T52G, I54L
# SIX6 [9] = molecular target: T9, SIX6 (Homo sapiens, UniProt O95475 114-200, T139Q)
# T9 sequence: T1 sequence with T26Q, I54L
# SIX6 [10] = molecular target: T10, SIX6 (Homo sapiens, UniProt O95475 114-200, T165A)
# T10 sequence: T1 sequence with T52A, I54L
# SIX6 [11] = molecular target: T11, SIX6 (Homo sapiens, UniProt O95475 114-200, L167V)
# T11 sequence: T1 sequence with I54V
# SIX6 [12] = molecular target: T12, SIX6 (Homo sapiens, UniProt O95475 114-200)
# T12 sequence: T1 sequence with I54L
# SIX6 [13] = molecular target: T13, SIX6 (Homo sapiens, UniProt O95475 114-200, T165I)
# T13 sequence: T1 sequence with T52I, I54L
Sequence,binding signal (SIX6 [1]),binding signal (SIX6 [2]),binding signal (SIX6 [3]),binding signal (SIX6 [4]),binding signal (SIX6 [5]),binding signal (SIX6 [6]),binding signal (SIX6 [7]),binding signal (SIX6 [8]),binding signal (SIX6 [9]),binding signal (SIX6 [10]),binding signal (SIX6 [11]),binding signal (SIX6 [12]),binding signal (SIX6 [13])
ACGATATC,"11.1 upbm affinity estimate (log intensity, higher = more binding, comparable within an allelic series)","10.2 upbm affinity estimate (log intensity, higher = more binding, comparable within an allelic series)","11.1 upbm affinity estimate (log intensity, higher = more binding, comparable within an allelic series)","9.76 upbm affinity estimate (log intensity, higher = more binding, comparable within an allelic series)","10.6 upbm affinity estimate (log intensity, higher = more binding, comparable within an allelic series)","11 upbm affinity estimate (log intensity, higher = more binding, comparable within an allelic series)","10.3 upbm affinity estimate (log intensity, higher = more binding, comparable within an allelic series)","11.3 upbm affinity estimate (log intensity, higher = more binding, comparable within an allelic series)","11.2 upbm affinity estimate (log intensity, higher = more binding, comparable within an allelic series)","11 upbm affinity estimate (log intensity, higher = more binding, comparable within an allelic series)","10.9 upbm affinity estimate (log intensity, higher = more binding, comparable within an allelic series)","10.9 upbm affinity estimate (log intensity, higher = more binding, comparable within an allelic series)","10.8 upbm affinity estimate (log intensity, higher = more binding, comparable within an allelic series)"
ATGGCCCG,"8.97 upbm affinity estimate (log intensity, higher = more binding, comparable within an allelic series)","8.9 upbm affinity estimate (log intensity, higher = more binding, comparable within an allelic series)","9.08 upbm affinity estimate (log intensity, higher = more binding, comparable within an allelic series)","9.03 upbm affinity estimate (log intensity, higher = more binding, comparable within an allelic series)","9 upbm affinity estimate (log intensity, higher = more binding, comparable within an allelic series)","8.97 upbm affinity estimate (log intensity, higher = more binding, comparable within an allelic series)","8.99 upbm affinity estimate (log intensity, higher = more binding, comparable within an allelic series)","9.03 upbm affinity estimate (log intensity, higher = more binding, comparable within an allelic series)","9.09 upbm affinity estimate (log intensity, higher = more binding, comparable within an allelic series)","8.99 upbm affinity estimate (log intensity, higher = more binding, comparable within an allelic series)","8.99 upbm affinity estimate (log intensity, higher = more binding, comparable within an allelic series)","9 upbm affinity estimate (log intensity, higher = more binding, comparable within an allelic series)","9.05 upbm affinity estimate (log intensity, higher = more binding, comparable within an allelic series)"
GCCGCGCA,"8.96 upbm affinity estimate (log intensity, higher = more binding, comparable within an allelic series)","8.97 upbm affinity estimate (log intensity, higher = more binding, comparable within an allelic series)","8.91 upbm affinity estimate (log intensity, higher = more binding, comparable within an allelic series)","8.97 upbm affinity estimate (log intensity, higher = more binding, comparable within an allelic series)","8.9 upbm affinity estimate (log intensity, higher = more binding, comparable within an allelic series)","8.97 upbm affinity estimate (log intensity, higher = more binding, comparable within an allelic series)","8.96 upbm affinity estimate (log intensity, higher = more binding, comparable within an allelic series)","8.81 upbm affinity estimate (log intensity, higher = more binding, comparable within an allelic series)","8.99 upbm affinity estimate (log intensity, higher = more binding, comparable within an allelic series)","8.86 upbm affinity estimate (log intensity, higher = more binding, comparable within an allelic series)","8.86 upbm affinity estimate (log intensity, higher = more binding, comparable within an allelic series)","8.91 upbm affinity estimate (log intensity, higher = more binding, comparable within an allelic series)","8.89 upbm affinity estimate (log intensity, higher = more binding, comparable within an allelic series)"
